Common to all, as to test: DAPPL (digital affinity profiling via proximity ligation, sequencing); 10 mM Tris-HCl pH 7.5, 50 mM NaCl, 1 mM DTT, 4% glycerol, room temperature, 30 min; GST-TFs on glutathione beads, 16-mer random dsDNA library, 0.1% formaldehyde crosslink after washing; high values mean tight binding
One test has as its target HSF1 (Homo sapiens, UniProt Q00613 1-529). Particulars: protein: recombinant; tags: N-terminal GST; chain copies: 3; dsDNA, one strand shown. In outline:
(§1)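 Human transcription factors were made in yeast as GST fusions, captured on glutathione beads and barcoded with DNA. With a tag-only sample included, the pool was incubated with 200 nmole of a random double-stranded 16-mer DNA library in Tris/NaCl/DTT/glycerol buffer at room temperature for 30 min, then crosslinked with 0.1% formaldehyde after washing, ligated by proximity, amplified and sequenced. For binding signal, each hexamer's read frequency for a factor is divided by its frequency for the tag-only sample.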

A further test concerns the target T1, SPIC (Homo sapiens, UniProt Q8N5J4 1-248).
T1 sequence: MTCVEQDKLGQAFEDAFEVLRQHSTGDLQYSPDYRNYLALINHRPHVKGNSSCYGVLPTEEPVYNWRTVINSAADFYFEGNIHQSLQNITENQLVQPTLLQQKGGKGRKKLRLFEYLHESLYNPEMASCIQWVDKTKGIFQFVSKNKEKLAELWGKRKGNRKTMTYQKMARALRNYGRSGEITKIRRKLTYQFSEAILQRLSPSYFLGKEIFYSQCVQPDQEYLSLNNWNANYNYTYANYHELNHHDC
Particulars: protein: recombinant; tags: N-terminal GST; dsDNA, one strand shown. The gist of the method: as §1

The next test concerns the target T2, GABPA (Homo sapiens, UniProt Q06546 1-454).
T2 sequence: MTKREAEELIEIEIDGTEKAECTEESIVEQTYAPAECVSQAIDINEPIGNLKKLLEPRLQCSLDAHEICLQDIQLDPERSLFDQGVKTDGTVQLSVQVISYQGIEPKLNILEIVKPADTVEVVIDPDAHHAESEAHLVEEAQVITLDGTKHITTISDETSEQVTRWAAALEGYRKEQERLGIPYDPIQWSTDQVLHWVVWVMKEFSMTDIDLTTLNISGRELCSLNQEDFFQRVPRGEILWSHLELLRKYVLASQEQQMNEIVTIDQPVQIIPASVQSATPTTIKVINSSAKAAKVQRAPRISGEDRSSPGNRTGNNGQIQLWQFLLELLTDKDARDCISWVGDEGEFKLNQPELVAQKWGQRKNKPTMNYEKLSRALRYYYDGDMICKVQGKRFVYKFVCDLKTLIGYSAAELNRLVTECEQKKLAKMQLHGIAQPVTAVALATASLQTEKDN
As to conditions: protein: recombinant; tags: N-terminal GST; dsDNA, one strand shown. In outline: as §1

The target of the next test is ELF1 (Homo sapiens, UniProt P32519 1-619). Particulars: protein: recombinant; tags: N-terminal GST; dsDNA, one strand shown. The gist of the method: as §1
ELF1, sequence (P32519 whole entry): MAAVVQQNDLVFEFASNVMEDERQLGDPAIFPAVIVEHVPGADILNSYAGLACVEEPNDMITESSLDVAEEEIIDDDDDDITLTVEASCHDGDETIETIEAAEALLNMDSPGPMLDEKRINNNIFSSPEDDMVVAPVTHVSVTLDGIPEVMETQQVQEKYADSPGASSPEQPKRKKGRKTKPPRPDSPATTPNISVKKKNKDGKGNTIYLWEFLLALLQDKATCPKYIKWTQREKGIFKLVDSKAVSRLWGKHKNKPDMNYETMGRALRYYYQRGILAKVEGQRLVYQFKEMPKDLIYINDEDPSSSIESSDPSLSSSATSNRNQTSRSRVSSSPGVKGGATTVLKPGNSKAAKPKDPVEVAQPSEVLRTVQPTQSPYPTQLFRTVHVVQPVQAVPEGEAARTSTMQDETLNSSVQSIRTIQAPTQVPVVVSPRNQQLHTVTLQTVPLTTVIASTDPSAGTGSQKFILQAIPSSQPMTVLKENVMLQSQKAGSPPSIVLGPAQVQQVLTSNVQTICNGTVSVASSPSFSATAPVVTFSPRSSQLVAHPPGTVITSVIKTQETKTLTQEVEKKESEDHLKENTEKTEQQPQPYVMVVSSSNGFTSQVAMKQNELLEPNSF
The next test addresses SPIB (Homo sapiens, UniProt Q01892 1-262). Particulars: protein: recombinant; tags: N-terminal GST; dsDNA, one strand shown. In outline:
as §1

The target of a further test is ELF4 (Homo sapiens, UniProt Q99607 1-663). Particulars: protein: recombinant; tags: N-terminal GST; dsDNA, one strand shown. The gist of the method:
as §1

A further test has as its target T3, ELF3 (Homo sapiens, UniProt P78545 1-371).
T3 sequence: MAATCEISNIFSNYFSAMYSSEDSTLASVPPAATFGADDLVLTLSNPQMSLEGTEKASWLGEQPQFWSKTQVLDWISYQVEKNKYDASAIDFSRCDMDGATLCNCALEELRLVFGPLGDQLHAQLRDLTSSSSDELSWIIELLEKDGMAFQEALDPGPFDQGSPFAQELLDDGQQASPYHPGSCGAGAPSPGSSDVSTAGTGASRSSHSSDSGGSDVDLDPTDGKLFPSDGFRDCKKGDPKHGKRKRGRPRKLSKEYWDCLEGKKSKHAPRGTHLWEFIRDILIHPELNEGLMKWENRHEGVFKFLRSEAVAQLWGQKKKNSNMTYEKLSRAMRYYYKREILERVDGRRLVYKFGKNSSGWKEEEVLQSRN
Particulars: protein: recombinant; tags: N-terminal GST; dsDNA, one strand shown. The gist of the method:
as §1

A further test concerns the target CRX (Homo sapiens, UniProt O43186 1-299). Particulars: protein: recombinant; tags: N-terminal GST; dsDNA, one strand shown. The gist of the method:
as §1

Another test addresses T4, ERF (Homo sapiens, UniProt P50548 1-548).
T4 sequence: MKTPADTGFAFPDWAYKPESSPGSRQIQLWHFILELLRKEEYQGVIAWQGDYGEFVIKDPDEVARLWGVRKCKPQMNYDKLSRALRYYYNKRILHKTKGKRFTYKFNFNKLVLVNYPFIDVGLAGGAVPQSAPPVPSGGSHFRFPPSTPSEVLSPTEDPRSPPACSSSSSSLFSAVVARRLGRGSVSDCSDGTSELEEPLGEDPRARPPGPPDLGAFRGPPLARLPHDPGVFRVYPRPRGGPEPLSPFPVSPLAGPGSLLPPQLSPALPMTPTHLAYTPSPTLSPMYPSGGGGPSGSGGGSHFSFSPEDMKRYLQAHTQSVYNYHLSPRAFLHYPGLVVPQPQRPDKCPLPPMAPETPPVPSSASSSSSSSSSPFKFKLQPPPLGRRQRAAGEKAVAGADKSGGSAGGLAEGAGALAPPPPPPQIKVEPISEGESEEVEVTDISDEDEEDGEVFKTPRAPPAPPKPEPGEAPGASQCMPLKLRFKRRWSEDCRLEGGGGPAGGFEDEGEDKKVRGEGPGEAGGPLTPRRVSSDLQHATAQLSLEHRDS
Particulars: protein: recombinant; tags: N-terminal GST; dsDNA, one strand shown. In outline:
as §1

The target in a further test is T5, ETV3L (Homo sapiens, UniProt Q6ZN32 1-361).
T5 sequence: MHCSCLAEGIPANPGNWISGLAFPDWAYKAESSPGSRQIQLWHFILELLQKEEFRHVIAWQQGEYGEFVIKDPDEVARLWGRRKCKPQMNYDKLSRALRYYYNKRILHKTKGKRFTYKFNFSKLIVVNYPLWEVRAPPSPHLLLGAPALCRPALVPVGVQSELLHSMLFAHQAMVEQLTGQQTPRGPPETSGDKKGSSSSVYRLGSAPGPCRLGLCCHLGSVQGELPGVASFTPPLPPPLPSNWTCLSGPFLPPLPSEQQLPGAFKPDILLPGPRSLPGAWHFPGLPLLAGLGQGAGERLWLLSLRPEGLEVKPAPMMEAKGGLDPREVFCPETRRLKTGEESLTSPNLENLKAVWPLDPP
As to conditions: protein: recombinant; tags: N-terminal GST; dsDNA, one strand shown. The gist of the method: as §1

The target of a further test is T6, ETS2 (Homo sapiens, UniProt P15036 1-469).
T6 sequence: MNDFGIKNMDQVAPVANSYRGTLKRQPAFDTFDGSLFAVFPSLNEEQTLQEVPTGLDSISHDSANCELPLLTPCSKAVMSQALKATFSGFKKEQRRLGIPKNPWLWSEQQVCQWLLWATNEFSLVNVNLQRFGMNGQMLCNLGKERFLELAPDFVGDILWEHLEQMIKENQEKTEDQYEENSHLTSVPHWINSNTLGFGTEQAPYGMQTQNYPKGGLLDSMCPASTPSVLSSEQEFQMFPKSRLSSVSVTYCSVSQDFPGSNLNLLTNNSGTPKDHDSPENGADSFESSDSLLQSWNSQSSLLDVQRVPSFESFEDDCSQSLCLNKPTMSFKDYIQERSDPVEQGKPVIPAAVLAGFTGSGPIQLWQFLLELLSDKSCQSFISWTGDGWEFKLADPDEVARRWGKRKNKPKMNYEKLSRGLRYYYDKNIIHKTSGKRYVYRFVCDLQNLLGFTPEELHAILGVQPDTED
Particulars: protein: recombinant; tags: N-terminal GST; dsDNA, one strand shown. The gist of the method:
as §1

The target of a further test is T7, SPDEF (Homo sapiens, UniProt O95238 1-335).
T7 sequence: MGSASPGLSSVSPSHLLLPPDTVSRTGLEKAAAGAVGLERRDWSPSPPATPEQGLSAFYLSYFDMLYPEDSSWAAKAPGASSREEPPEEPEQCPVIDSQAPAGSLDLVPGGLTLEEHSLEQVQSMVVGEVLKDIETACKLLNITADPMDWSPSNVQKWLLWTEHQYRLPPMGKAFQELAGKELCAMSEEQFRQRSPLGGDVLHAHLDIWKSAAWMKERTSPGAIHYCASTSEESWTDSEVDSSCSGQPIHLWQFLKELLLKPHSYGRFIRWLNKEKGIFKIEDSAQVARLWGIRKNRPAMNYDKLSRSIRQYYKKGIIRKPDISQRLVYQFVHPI
As to conditions: protein: recombinant; tags: N-terminal GST; dsDNA, one strand shown. The gist of the method:
as §1

For another test, the target named is T8, ETV7 (Homo sapiens, UniProt Q9Y603 1-341).
T8 sequence: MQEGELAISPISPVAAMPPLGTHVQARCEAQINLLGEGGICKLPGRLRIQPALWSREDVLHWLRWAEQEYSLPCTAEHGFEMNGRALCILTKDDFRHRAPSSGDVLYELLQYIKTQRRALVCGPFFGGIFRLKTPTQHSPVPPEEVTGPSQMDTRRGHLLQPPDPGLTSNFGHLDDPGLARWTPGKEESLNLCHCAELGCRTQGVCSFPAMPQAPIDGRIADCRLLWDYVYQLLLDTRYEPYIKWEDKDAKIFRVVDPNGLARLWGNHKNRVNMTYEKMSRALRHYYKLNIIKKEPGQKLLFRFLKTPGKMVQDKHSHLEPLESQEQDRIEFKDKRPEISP
As to conditions: protein: recombinant; tags: N-terminal GST; dsDNA, one strand shown. The gist of the method:
as §1

The target in another test is T9, ETV3 (Homo sapiens, UniProt P41162-2 1-143).
T9 sequence: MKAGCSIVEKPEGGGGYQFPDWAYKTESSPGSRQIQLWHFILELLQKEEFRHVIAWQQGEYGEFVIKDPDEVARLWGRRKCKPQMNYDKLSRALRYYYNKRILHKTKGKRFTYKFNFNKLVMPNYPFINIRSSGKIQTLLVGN
Particulars: protein: recombinant; tags: N-terminal GST; dsDNA, one strand shown. The gist of the method: as §1

Another test deals with ETV6 (Homo sapiens, UniProt P41212 1-452). Particulars: protein: recombinant; tags: N-terminal GST; dsDNA, one strand shown. In outline:
as §1

HSF1, sequence (Q00613 whole entry, the tested form may be a part): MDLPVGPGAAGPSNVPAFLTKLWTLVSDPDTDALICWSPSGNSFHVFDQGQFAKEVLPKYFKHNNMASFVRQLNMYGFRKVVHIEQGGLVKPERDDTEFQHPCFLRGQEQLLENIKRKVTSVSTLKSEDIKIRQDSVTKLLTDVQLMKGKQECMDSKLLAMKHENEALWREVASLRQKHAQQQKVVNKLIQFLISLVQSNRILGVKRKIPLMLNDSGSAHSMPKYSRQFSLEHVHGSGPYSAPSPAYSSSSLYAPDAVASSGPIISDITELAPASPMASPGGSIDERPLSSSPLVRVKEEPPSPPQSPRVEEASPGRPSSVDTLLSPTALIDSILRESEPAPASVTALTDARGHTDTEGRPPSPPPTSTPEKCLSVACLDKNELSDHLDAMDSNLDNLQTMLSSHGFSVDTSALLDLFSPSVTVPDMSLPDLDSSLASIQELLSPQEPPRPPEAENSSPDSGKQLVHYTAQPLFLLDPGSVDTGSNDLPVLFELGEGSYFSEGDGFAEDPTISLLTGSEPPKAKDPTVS
ETV6, sequence (P41212 whole entry): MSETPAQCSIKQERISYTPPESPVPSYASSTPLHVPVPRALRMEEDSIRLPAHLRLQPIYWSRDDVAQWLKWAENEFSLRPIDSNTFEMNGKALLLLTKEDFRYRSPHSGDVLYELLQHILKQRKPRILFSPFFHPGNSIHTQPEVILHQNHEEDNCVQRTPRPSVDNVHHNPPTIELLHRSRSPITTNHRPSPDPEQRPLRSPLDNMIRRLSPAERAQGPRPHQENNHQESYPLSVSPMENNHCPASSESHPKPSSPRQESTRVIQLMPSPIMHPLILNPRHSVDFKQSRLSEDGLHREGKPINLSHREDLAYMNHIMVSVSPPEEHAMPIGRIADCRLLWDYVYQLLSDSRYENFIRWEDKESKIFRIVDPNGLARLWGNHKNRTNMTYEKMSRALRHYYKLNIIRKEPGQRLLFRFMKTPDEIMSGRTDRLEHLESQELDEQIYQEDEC
SPIB, sequence (Q01892 whole entry): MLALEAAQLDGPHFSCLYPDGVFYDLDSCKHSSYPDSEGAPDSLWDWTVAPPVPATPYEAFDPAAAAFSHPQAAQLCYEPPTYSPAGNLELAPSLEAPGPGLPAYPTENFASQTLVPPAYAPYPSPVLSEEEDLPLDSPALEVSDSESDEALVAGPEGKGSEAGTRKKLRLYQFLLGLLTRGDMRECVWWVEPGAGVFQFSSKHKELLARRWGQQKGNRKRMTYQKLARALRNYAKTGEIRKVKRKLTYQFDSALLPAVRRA
CRX, sequence (O43186 whole entry): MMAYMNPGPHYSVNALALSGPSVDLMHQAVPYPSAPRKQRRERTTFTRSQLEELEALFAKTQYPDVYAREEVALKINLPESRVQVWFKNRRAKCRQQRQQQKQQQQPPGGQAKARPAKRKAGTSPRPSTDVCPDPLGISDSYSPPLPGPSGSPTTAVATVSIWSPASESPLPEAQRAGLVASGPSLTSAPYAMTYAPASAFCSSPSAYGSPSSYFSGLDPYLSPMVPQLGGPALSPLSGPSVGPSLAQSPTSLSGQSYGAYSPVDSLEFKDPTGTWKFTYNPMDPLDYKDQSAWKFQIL
ELF4, sequence (Q99607 whole entry): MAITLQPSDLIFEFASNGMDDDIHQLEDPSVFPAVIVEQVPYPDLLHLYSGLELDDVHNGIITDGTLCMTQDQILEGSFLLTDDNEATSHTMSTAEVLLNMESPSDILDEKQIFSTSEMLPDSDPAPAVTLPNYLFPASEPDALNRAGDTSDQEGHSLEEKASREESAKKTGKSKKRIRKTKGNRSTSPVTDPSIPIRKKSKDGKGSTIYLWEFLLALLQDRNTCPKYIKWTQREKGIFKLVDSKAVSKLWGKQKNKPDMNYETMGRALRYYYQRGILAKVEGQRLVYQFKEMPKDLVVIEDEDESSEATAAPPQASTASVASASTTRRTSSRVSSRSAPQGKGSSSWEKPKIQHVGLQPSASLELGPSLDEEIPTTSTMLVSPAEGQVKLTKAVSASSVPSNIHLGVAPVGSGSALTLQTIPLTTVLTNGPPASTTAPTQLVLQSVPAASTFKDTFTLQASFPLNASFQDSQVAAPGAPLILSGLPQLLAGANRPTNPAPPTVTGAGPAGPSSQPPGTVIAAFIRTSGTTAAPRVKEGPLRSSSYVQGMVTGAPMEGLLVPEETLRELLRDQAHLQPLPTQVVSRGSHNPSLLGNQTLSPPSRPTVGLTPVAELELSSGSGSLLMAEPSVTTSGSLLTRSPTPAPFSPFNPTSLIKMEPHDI

Turning to GCAGAA, the binding signal was 1.15 fold enrichment (6-mer frequency, TF over GST control) with HSF1 and 1.03 fold enrichment (6-mer frequency, TF over GST control) in the test with SPIC.

With GCTTAA, the binding signal with GABPA is 1.14 fold enrichment (6-mer frequency, TF over GST control); in the test with ELF1, 1.11 fold enrichment (6-mer frequency, TF over GST control); with SPIB, 1.09 fold enrichment (6-mer frequency, TF over GST control); with HSF1, 1.86 fold enrichment (6-mer frequency, TF over GST control); with SPIC, 1 fold enrichment (6-mer frequency, TF over GST control); with ELF4 it was 1.02 fold enrichment (6-mer frequency, TF over GST control). The binding signal was 1.02 fold enrichment (6-mer frequency, TF over GST control) with ELF3; 3.04 fold enrichment (6-mer frequency, TF over GST control) with CRX; 1.03 fold enrichment (6-mer frequency, TF over GST control) with ERF; 1.05 fold enrichment (6-mer frequency, TF over GST control) in the test with ETV3L; 1.08 fold enrichment (6-mer frequency, TF over GST control) in the test with ETS2; 1.06 fold enrichment (6-mer frequency, TF over GST control) in the test with SPDEF. Also, the binding signal with ETV7 is 1.06 fold enrichment (6-mer frequency, TF over GST control); with ETV3 it was 1.13 fold enrichment (6-mer frequency, TF over GST control); in the test with ETV6, 1.05 fold enrichment (6-mer frequency, TF over GST control).

The values are drawn from PMC7862700, “An all-to-all approach to the identification of sequence-specific readers for epigenetic DNA modifications on cytosine”.
